As usually defined, the AC50 is the concentration giving half of the maximal activity seen.

The text below walks through data of PubChem BioAssay (EPA / NIEHS).

The target in assay [1] is rat Neonicotinoid receptor (NNR), Chrna7 (gene 25302) (UniProt Q05941). Kind of assay: NVS_LGIC_rNNR_BungSens: NovaScreen (NVS) Ligand-Gated Ion Channel Assay for rat Neonicotinoid receptor (NNR) (AID 2283315). The gist of the method:
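Rat cortical membrane preparation incubated 2.5 h with tritiated or iodinated radioligand and test chemical. Bound radioactivity was filtered and counted by scintillation, and displacement was analysed against DMSO.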

The target in assay [2] is Sodium channel protein type 1 subunit alpha (Rattus norvegicus) (UniProt P04774). In words: NVS_IC_rNaCh_site2: NovaScreen (NVS) Ion Channel Assay for rat Sodium Channel, Site 2 (NaCh) (AID 2283322).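 Note: hit means loss of radioligand binding signal relative to DMSO so AC50 marks displacement.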 The gist of the method: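 Initial duplicate single-point testing at 25 uM, followed by concentration-response runs for actives. Binding of radioligand to rat forebrain membranes quantified after 1 h via filter-based radiodetection.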

Assay [3] has as its target rat Opioid Receptor, Non-selective Sodium (Na+) Binding, Oprm1 (gene 25601) (UniProt P33535). Kind of assay: NVS_GPCR_rOpiate_NonSelectiveNa: NovaScreen (NVS) G Protein-Coupled Receptor Assay for rat Opioid Receptor, Non-selective Sodium (Na+) Binding (AID 2283311). The gist of the method:
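Filtration radioligand binding on rat forebrain membrane preparations, read 1.5 h after dosing. Single-concentration 25 µM primary screen in duplicate, followed by singleton concentration series to 50 µM max for actives; DMSO baseline.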

Assay [4] concerns the target rat Somatostatin Receptor (SST), Sstr1 (gene 25033) (UniProt P28646). In words: NVS_GPCR_rSST: NovaScreen (NVS) G Protein-Coupled Receptor Assay for rat Somatostatin Receptor (SST) (AID 2283314). The gist of the method:
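Single-concentration duplicate screen (25 uM), then concentration-response up to 50 uM for chemicals passing a threshold such as 30% inhibition. Membranes came from rat forebrain. Binding was measured 1 h post-dose by filter radiodetection and scintillation, relative to DMSO.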

In assay [5] the target is rat Opioid Receptor, Non-selective Binding, Oprm1 (gene 25601) (UniProt P33535). Kind of assay: NVS_GPCR_rOpiate_NonSelective: NovaScreen (NVS) G Protein-Coupled Receptor Assay for rat Opioid Receptor, Non-selective Binding (AID 2283318). The gist of the method:
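Filter-based radioligand displacement using rat forebrain membrane preparations, measured 1.5 h post-dosing. Single-concentration duplicate screen at 25 uM, follow-up in concentration series; activity taken as signal loss relative to DMSO.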

Assay [6] can be described thus: NVS_IC_rCaDHPRCh_L: NovaScreen (NVS) Ion Channel Assay for rat Calcium Channel, Type L, Dihydropyridine Site (CaDHPRCh_L) (AID 2283320). The gist of the method: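 Rat cortex membrane preparation; dihydropyridine-site radioligand displacement read 1 h post-dose by filtration and scintillation. Primary single-point screen 25 uM in duplicate, then concentration series to 50 uM maximum; DMSO as negative control.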

Assay [7] addresses rat Neurokinin-3 Receptor (NK3), Tacr3 (gene 24808) (UniProt P16177). In words: NVS_GPCR_rNK3: NovaScreen (NVS) G Protein-Coupled Receptor Assay for rat Neurokinin-3 Receptor (NK3) (AID 2283310). The gist of the method: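 Filter-based radioligand displacement on rat cortex membrane preparations, read by scintillation 2 h post-dose. Chemicals first tested in duplicate at 25 uM; actives followed up in concentration series with a 50 uM maximum.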

In another assay the test system is NCBI gene 24521. Kind of assay: NVS_IC_rKATPCh: NovaScreen (NVS) Ion Channel Assay for rat Potassium Channel, ATP-Sensitive (KATPCh) (AID 2283319). As for the experimental part:
NVS_IC_rKATPCh is a biochemical, single-readout assay that uses extracted gene-proteins from Rat cortical membranes in a tissue-based cell-free assay. Measurements were taken 2 hours after chemical dosing in a 48-well plate.NVS_IC_rKATPCh is one of one assay component(s) measured or calculated from the NVS_IC_rKATPCh assay. It is designed to make measurements of radioligand binding, a form of binding reporter, as detected with scintillation counting signals by Filter-based radiodetection technology.Data from the assay component NVS_IC_rKATPCh was analyzed into 1 assay endpoint. This assay endpoint, NVS_IC_rKATPCh, was analyzed in the positive analysis fitting direction relative to DMSO as the negative control and baseline of activity. Using a type of binding reporter, loss-of-signal activity can be used to understand changes in the binding as they relate to the gene Kcnj1. Furthermore, this assay endpoint can be referred to as a primary readout, because the performed assay has only produced 1 assay endpoint. To generalize the intended target to other relatable targets, this assay endpoint is annotated to the ion channel intended target family, where the subfamily is potassium channel.
Binding assays used specific radioligands (tritiated, iodinated) with non-radioactive competitive displacement ligands in agonist or antagonist protocols (as indicated) and various reference compounds and inhibitors to titrate specific binding to receptors and transporters. Most enzyme assays (CYPs, kinases, phosphatases, proteases, HDACs) used recombinant protein and specific substrates (fluorescence mostly, some colorimetric and radioactive) and inhibitors, followed by a biochemical separation of substrate and product. All assays for the biochemical HTS were initially run in duplicate at a single concentration (10 uM for CYP450 assays and 25 uM for all others). Assay-chemical combinations meeting a pre-defined threshold (e.g., 30% inhibition and other criteria defined below) were then run in singleton concentration-response format with maximum concentration of 20 uM for CYPs and 50 uM for all others. Each assay was run with positive and negative controls, and concurrent controls on every plate. The follow-up (secondary) screen tested active chemical-pairs in concentration series, as well as a few additional assays not tested in the primary screen, some selected negative inactives, and several cases re-run in the concentration series for confirmatory purposes.

For assay [8], the target named is rat Vasopressin 1 Receptor (V1), Avpr1a (gene 25107) (UniProt P30560). Kind of assay: NVS_GPCR_rV1: NovaScreen (NVS) G Protein-Coupled Receptor Assay for rat Vasopressin 1 Receptor (V1) (AID 2283316). The gist of the method:
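Concentration-response up to 50 uM for chemicals passing a threshold such as 30% inhibition in an initial duplicate 25 uM screen. Displacement of radioligand from rat liver membranes measured after 1.5 h by filtration and scintillation.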

Molecules are shown by their SMILES. Results filed as inconclusive are left out. Calls of active or inactive are those of the source. Rule for the calls: active = hit-call score of the fitted dose curve at least 0.9, where 1 is the maximum; inconclusive = response in the unintended direction; inactive = score below 0.9.

rat Neonicotinoid receptor (NNR), Chrna7 (gene 25302), sequence (Q05941 whole entry, looked up): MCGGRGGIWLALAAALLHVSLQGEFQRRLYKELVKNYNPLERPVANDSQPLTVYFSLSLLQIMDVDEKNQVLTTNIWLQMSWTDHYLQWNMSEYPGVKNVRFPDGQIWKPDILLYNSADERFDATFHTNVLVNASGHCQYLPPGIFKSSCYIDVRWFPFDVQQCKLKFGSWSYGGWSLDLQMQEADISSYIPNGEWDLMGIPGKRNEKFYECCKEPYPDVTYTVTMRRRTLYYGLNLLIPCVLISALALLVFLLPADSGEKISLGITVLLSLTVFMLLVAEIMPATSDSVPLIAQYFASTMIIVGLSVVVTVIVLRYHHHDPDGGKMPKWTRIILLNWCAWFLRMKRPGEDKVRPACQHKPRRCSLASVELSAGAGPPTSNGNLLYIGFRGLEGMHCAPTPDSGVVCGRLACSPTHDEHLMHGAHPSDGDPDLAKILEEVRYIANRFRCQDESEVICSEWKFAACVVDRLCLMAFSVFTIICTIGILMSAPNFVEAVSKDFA
rat Opioid Receptor, Non-selective Sodium (Na+) Binding, Oprm1 (gene 25601), sequence (P33535 whole entry, looked up): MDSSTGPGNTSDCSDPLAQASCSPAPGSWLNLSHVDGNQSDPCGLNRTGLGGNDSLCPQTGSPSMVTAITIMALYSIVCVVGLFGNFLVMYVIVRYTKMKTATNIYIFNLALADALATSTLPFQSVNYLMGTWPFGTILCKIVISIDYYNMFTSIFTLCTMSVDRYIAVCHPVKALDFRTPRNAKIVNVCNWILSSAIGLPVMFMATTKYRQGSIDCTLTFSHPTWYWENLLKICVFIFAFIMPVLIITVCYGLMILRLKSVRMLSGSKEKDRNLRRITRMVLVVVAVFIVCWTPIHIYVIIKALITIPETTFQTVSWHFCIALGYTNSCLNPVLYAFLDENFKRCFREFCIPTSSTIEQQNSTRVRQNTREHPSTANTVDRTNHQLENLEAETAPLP
rat Opioid Receptor, Non-selective Binding, Oprm1 (gene 25601), sequence (P33535 whole entry, looked up): as above
rat Vasopressin 1 Receptor (V1), Avpr1a (gene 25107), sequence (P30560 whole entry, looked up): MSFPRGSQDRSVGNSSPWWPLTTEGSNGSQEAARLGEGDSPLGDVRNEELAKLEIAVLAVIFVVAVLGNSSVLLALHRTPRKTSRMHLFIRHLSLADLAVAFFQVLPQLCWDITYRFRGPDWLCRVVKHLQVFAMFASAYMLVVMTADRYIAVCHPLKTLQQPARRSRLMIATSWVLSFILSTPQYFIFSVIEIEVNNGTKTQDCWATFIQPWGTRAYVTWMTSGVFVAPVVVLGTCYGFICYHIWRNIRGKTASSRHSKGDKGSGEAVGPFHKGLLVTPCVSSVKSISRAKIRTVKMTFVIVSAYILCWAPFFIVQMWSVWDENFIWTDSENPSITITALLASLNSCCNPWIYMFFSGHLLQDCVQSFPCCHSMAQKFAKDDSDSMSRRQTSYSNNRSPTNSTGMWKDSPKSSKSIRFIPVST
rat Somatostatin Receptor (SST), Sstr1 (gene 25033), sequence (P28646 whole entry, looked up): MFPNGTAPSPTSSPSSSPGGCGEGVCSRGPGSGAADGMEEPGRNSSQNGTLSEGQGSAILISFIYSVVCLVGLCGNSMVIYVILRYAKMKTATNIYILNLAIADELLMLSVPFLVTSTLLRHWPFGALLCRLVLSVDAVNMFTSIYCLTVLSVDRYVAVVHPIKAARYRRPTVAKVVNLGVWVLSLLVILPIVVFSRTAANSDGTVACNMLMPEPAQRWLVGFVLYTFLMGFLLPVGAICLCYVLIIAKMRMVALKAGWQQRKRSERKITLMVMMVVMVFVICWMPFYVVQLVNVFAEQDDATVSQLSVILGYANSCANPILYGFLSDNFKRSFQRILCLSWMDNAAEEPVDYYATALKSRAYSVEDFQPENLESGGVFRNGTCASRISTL
rat Neurokinin-3 Receptor (NK3), Tacr3 (gene 24808), sequence (P16177 whole entry, looked up): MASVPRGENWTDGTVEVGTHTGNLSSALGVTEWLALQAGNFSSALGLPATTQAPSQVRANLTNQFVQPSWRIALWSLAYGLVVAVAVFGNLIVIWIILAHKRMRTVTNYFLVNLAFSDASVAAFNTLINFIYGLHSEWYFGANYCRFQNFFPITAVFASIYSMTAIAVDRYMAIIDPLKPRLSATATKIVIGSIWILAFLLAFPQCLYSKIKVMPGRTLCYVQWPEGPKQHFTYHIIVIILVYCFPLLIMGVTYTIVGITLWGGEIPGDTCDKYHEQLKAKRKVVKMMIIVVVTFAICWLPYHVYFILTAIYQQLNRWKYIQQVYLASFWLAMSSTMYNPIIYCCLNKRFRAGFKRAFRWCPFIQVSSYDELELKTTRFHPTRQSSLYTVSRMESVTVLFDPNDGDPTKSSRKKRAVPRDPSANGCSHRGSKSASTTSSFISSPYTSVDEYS

In the case of `O=C(NS(=O)(=O)/C=C/c1ccccc1)c1ccc(F)cc1Cl`, the compound was classed as inactive in [1].

In the case of `O=c1[nH]c2ccc(S(=O)CCN3CCC(Cc4ccc(F)cc4)CC3)cc2o1` (configuration not stated), the concentration at half-maximal activity (AC50) in assay [2] was 6.76 µM (active). `COc1cccc(-c2ccc(/C=C\CN3CCCCCC3)cc2Cl)c1`: the half-maximal activity concentration (AC50) in assay [3] was 15.2 µM (active); in assay [5], 11.2 µM (active); in [6], 0.555 µM (active); in assay [2] it was 1.33 µM (active). In addition, the result in [4] and in assay [1] was inactive. For `Nc1ccc(Nc2ccccc2)cc1`, the AC50 in assay [2] was 5.39 µM (active).

Turning to `O=C(O)CC(O)C(=O)O` (configuration not stated), the call in assay [5] and in assay [2] was inactive. Regarding `CC[C@H]1CC[C@H](NCc2cc3c(cc2OC)[C@H]2C[C@H]2C(=O)N3C)[C@H](c2ccccc2)N1`, the values for the AC50 in assay [3], in [5] and in assay [2] were 2.83 µM (active), 2.58 µM (active) and 0.163 µM (active), respectively. Further, the call in assay [1] was inactive. Turning to `CCOc1cccc(-n2cc(C(=O)N3CCN(c4cc(C(=O)O)c5ccccc5c4)CC3)nc2-c2ccc(C)cc2)c1`, the AC50 is 8.81 µM (active) in assay [7], 21.2 µM (active) in the assay on NCBI gene 24521 and 7.07 µM (active) in [2].

Take `CCCCCCc1ccc(O)cc1O`: in [2], the compound was called inactive. As for `CCCCCCCCCCCCCCCO`, the result in [3] was inactive. Regarding `CCN(C(=O)c1cc(C)cc(OC[C@H](C)Nc2ccncc2)c1)C(C)C`, in [5], the result was inactive. Moreover, the AC50 in assay [2] is 10.1 µM (active). With `CCOC(=O)COc1ccc2c(c1)CC(NCC(O)c1cccc(Cl)c1)CC2` (configuration not stated), in assay [6], the outcome was inactive. Besides, the AC50 in [2] is 6.7 µM (active). Consider `COCCOc1cc2cc(C(=O)NC3CCN(C(C)C)CC3)n(CC(=O)Nc3ccc(Cl)cn3)c2cn1`, for which, in assay [2], the half-maximal activity concentration (AC50) was 25.8 µM (active). As to `CCCCC(CC)COC(=O)CCCCCCCCC(=O)OCC(CC)CCCC` (configuration not stated), the compound was called inactive in [2]. Consider `O=C(CCCCCCCCc1cccnc1)N1CCC(C=C(c2ccccc2)c2ccccc2)CC1`, for which the result in assay [8] was inactive.
